IL-1B inflam inh: qHTS for Inhibitors of Inflammasome Signaling: IL-1-beta AlphaLISA Primary Screen; THP-1 LPS/ATP IL-1B secretion, AlphaLISA, 16 h; hits give low values; activity change, % at 57.5 µM; hit rate 4.7% among 360,000; in the data active = activity change below about -50%; inconclusive = mostly about -30% to -49%; note: % is set by controls: 0 for no effect and ±100 for the full control effect
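THP-1 cells pretreated 1 hr with compounds (up to 57.5 uM final), then stimulated with LPS (250 ng/mL final) plus ATP (1.25 mM final); secreted IL-1B measured by AlphaLISA after 16 hr, decreased signal indicating inhibition.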
TDP1 cell CPT: qHTS for Inhibitors of human tyrosyl-DNA phosphodiesterase 1 (TDP1): qHTS in cells in presence of CPT | chicken DT40 Tdp1-/-;hTDP1 cells + 20 nM CPT, ATP luminescence, 48 h | Potency, µM (doses to about 46.2 µM), for the others: at the highest dose activity change, negative = growth inhibition, usual class: inhibitors | hit rate 12% among 420,000 | AID 686979, 2013; note: potency is the fitted concentration of half-maximal effect; % is set by controls: 0 for no effect and ±100 for the full control effect; nearly all actives have a fitted effect of over 55% in size
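Chicken DT40 Tdp1-/- cells stably complemented with human TDP1 were seeded at 400 cells/well in medium containing 20 nM camptothecin, exposed to pin-transferred compounds, and grown at 37 °C for at least 48 hr. Viability was read as ATP luminescence.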
D3 antag: qHTS of D3 Dopamine Receptor Antagonist: qHTS; D(3) dopamine receptor (Homo sapiens), P35462; D3R cells, DiscoveRx beta-arrestin luminescence, antagonist mode; hits give low values; max response, negative = inhibition, %; hit rate 2.5% among 360,000; AID 652054, 2013; in the data active = max response below about -50%; inconclusive = no clear call, values can overlap the other calls; note: % is set by controls: 0 for no effect and ±100 for the full control effect
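Cells plated overnight at 1500 cells/well, then exposed to library compounds with dopamine controls for 90 minutes at 37 degrees C. DiscoveRx reagent added for 30–60 minutes at room temperature; luminescence read, quantitative HTS format.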
ClpP mod: qHTS Assay for Activators of ClpP | purified B. subtilis ClpP, FRET peptide cleavage, 20 min | ATP-dependent Clp protease proteolytic subunit (Bacillus subtilis (strain 168)), P80244 | Potency, µM (highest dose often 57.5 µM), for the others: at the top dose activity change, negative = active | AID 651965, 2013 | hit rate 1.9% among 340,000; active = well fitted falling curve with a large enough effect; inconclusive = small, poorly fitted or top-dose-only effect; inactive = no such curve, though single readings can be large or run the other way; note: potency is the fitted concentration of half-maximal effect; the source files actives as falling curves though it sought activators and does not explain the sign; nearly all actives have a fitted effect of over 65% in size
Target sequence (P80244 whole entry, looked up): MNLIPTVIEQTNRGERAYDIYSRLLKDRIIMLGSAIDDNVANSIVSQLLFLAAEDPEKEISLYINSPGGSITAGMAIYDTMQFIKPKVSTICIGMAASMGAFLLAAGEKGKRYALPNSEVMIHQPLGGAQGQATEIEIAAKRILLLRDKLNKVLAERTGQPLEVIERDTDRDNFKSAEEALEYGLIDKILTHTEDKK
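Buffer: 100 mM Tris/HCl pH8, 100 mM KCl, 0.05% low protease BSA, 2.5% glycerol, 0.01% Tween-20. ClpP 10 microg/mL final; 20 min RT; delta FRET normalized to ADEP and DMSO controls.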
D3 ag: qHTS of D3 Dopamine Receptor Agonist: qHTS; D(3) dopamine receptor (Homo sapiens), P35462; D3R DiscoveRx beta-arrestin cells, luminescence, 90 min; max activation, %; hit rate 0.58% among 410,000; in the data active = max activation above about 30%; note: 0% is about no effect
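Agonist-mode cell screen: cells plated at 1500/well and incubated overnight at 37 °C, then exposed to library compounds for 90 min at 37 °C. Detection reagent was added for 30–60 min at room temperature, and luminescence was read.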
DT40 TDP1 no CPT: qHTS for Inhibitors of human tyrosyl-DNA phosphodiesterase 1 (TDP1): qHTS in cells in absence of CPT | DT40 Tdp1-/- hTDP1 cells, no CPT, ATP luminescence, 48 h | Potency, µM (top dose mostly 46.2 µM), for inactives: top-dose activity change, negative = growth inhibition, actives largely listed as inhibitors | hit rate 15% among 420,000; note: potency is the fitted concentration of half-maximal effect; % is set by controls: 0 for no effect and ±100 for the full control effect; nearly all actives have a fitted effect of over 55% in size
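Chicken DT40 Tdp1-/- cells stably complemented with human TDP1 were seeded at 400 cells/well with DMSO in place of 20 nM camptothecin. After compound pinning, cells grew at least 48 hr at 37 °C; viability read by CellTiter-Glo luminescence.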
* marks the source's active call; other numbers are inactive results; ? = inconclusive; . = not tested or not shown. An excerpt weighted towards active compounds, which were near 21% of everything screened. Unless noted, calls come from the whole dose curve; as a rule, active = well fitted inhibition curve with a large enough effect; inconclusive = small, poorly fitted or top-dose-only effect; inactive = flat fitted curve, though single readings scatter.

SMILES	IL-1B inflam inh	TDP1 cell CPT	D3 antag	ClpP mod	D3 ag	DT40 TDP1 no CPT
OCCN1CCN(CC(O)COCCOc2ccc(Br)cc2)CC1 (stereo not given)	13.2	?	0.0	2.1%	-8.2	23.1µM*
COc1cc(CN2CCN(c3cccc(C)c3C)CC2)cc(OC)c1O	-3.9	?	?	-4.3%	-38.1	?
CC(=O)NCc1ccc(C(=O)CCl)s1	-17.4	0.517µM*	-22.3	.	-10.4	1.16µM*
CC(=O)c1ccc(N2CCN(C(=O)C3CCN(S(=O)(=O)Cc4ccccc4)CC3)CC2)cc1	14.2	-23.6%	11.3	-2.6%	-2.9	?
CCOC(=O)CC1=C(C(=O)OCC)C(c2cccnc2)C(C#N)=C(N)O1 (stereo not given)	-12.5	-0.6%	0.0	-1.2%	-3.9	0.8%
Cc1cc(C)c(-c2cc(NC(=O)CSc3nncn3C)n(-c3ccccc3)n2)cc1C	-13.0	18.4µM*	10.5	-0.4%	-4.6	20.6µM*
C=CCn1cc(/C=C2\SC(N3CCOCC3)=NC2=O)c2ccccc21	0.1	?	-0.8	-0.7%	-1.1	?
CC(OC(=O)CCN1C(=O)C2CC=CCC2C1=O)C(=O)c1ccc(F)cc1 (stereo not given)	-3.9	3.1%	9.4	-1.1%	10.9	10.4%
COc1ccc(Cl)cc1NC(=O)CN(c1ccccc1)S(=O)(=O)N(C)C	-9.7	29.1µM*	7.8	-0.6%	0.9	18.4µM*
CS(=O)(=O)c1ccc(C(=O)CN2C(=O)NC3(CCCc4ccccc43)C2=O)cc1 (stereo not given)	18.3	-17.4%	7.3	-2.6%	-3.7	4.0%
COc1ccc(CNC(=O)C2CCN(S(=O)(=O)c3cccnc3)CC2)cc1	-2.7	25.3%	-12.7	-1.8%	-2.5	-5.0%
CC(C)NC(=O)N(C)C[C@H]1Oc2ccc(NC(=O)c3ccncc3)cc2C(=O)N([C@H](C)CO)C[C@@H]1C	28.7	-1.7%	0.0	-3.4%	6.6	-2.7%
COc1ccc(CC(=O)Nc2cc(S(=O)(=O)N3CCOCC3)ccc2N2CCCC2)cc1	13.0	0.8%	6.4	-1.5%	6.6	-12.7%
O=C(CC1C(=O)NCCN1Cc1ccc(-c2ccccc2)cc1)NCc1ccccc1 (stereo not given)	-56.9*	?	10.6	.	7.4	?
COc1ccccc1CNC(=O)c1cn(C)c2ccc(S(=O)(=O)N(C)C3CCCCC3)cc2c1=O	.	?	.	-6.4%	-1.4	?
CC1(C)C(C=C(Cl)Cl)C1C(=O)N1CCN(Cc2ccccc2)CC1 (stereo not given)	-51.0*	-3.3%	-14.8	.	7.5	?
CC(C)(C)C(=O)NC1(C(F)(F)F)NC(=O)N(c2ccccc2F)C1=O (stereo not given)	6.1	20.8%	23.4	1.0%	2.6	11.3%
O=C(NCC(c1cccnc1)N1CCN(c2ccccc2F)CC1)OCc1ccccc1 (stereo not given)	-18.1	?	0.0	0.6%	-4.7	18.4µM*
C=CCNc1ccccc1S(=O)(=O)NCc1ccccc1	18.1	?	-17.9	-21.4%	1.3	-13.1%
CCn1cc(CN2CCC(n3nccc3NC(=O)c3ccccc3C)CC2)c(C)n1	1.3	-5.2%	-4.1	-4.5%	-18.6	0.0%
CCOC(=O)C1=CCN(S(=O)(=O)c2ccc(C)cc2)C1c1cccc(C)c1 (stereo not given)	31.1	?	4.7	-0.5%	3.9	18.4µM*
CCOC(=O)C1CCN(C(=O)COc2ccc(N(C)S(=O)(=O)c3ccc(C)cc3)cc2)CC1	-2.0	3.4%	9.9	.	-3.7	?

Source: PubChem BioAssay
